Of roughly 7,900 targets only a part is listed; those with a hit were picked by preference. About 0.6% of all pairs of compound and target were hits. Unmarked numbers belong to inactive results.
Tests used:
Assay in all cases: log2 fold change, soluble protein after heating vs DMSO (PISA); higher = thermal stabilisation; K562 cells, 10 uM, 30 min; active = over 0.2 and 3.5 SD of the protein, either way, in both replicates (recomputed)
[1] = compound: COC1=CC=C(C=C1)CN2C=CC3=C2C=C(C=C3)C(=O)NO
Method in brief: (§1)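 Values are thermal stability changes relative to control samples and are taken from duplicates. They are stated as log2 fold changes. Before quantification by TMTpro 16plex LC-MS/MS with equalised channel sums, K562 cells at 2×10^6 cells/mL were treated with 10 μM compound for 30 min, heated in aliquots for 3 min across 48°C-58°C, pooled, extracted in PBS with 0.5% NP-40 at 4°C, and centrifuged at 21,000xg for 90 min to give the soluble supernatant.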

filanesib = compound: CON(C)C(=O)N1N=C(c2cc(F)ccc2F)S[C@@]1(CCCN)c1ccccc1 [filanesib]
Method in brief: as §1

zotarolimus = compound: CO[C@H]1C[C@@H]2CC[C@@H](C)[C@@](O)(O2)C(=O)C(=O)N2CCCC[C@H]2C(=O)O[C@H]([C@H](C)C[C@@H]2CC[C@H](n3cnnn3)[C@H](OC)C2)CC(=O)[C@H](C)/C=C(\C)[C@@H](O)[C@@H](OC)C(=O)[C@H](C)C[C@H](C)/C=C/C=C/C=C/1C [zotarolimus]
Method in brief: as §1

idasanutlin = compound: COc1cc(C(=O)O)ccc1NC(=O)[C@@H]1N[C@@H](CC(C)(C)C)[C@](C#N)(c2ccc(Cl)cc2F)[C@H]1c1cccc(Cl)c1F [idasanutlin]
Method in brief: as §1

alisertib = compound: COc1cc(Nc2ncc3c(n2)-c2ccc(Cl)cc2C(c2c(F)cccc2OC)=NC3)ccc1C(=O)O [alisertib]
Method in brief: as §1

gefitinib = compound: COc1cc2ncnc(Nc3ccc(F)c(Cl)c3)c2cc1OCCCN1CCOCC1 [gefitinib]
Method in brief: as §1

[2] = compound: COc1cccc2cc(-c3nc([C@H]4CC[C@H](C(=O)O)CC4)n4ncnc(N)c34)[nH]c12
Method in brief: as §1

pictilisib = compound: CS(=O)(=O)N1CCN(Cc2cc3nc(-c4cccc5[nH]ncc45)nc(N4CCOCC4)c3s2)CC1 [pictilisib]
Method in brief: as §1

[3] = compound: CS(=O)(=O)c1ccc(-c2cnc(N)c(C(=O)Nc3ccccc3)n2)cc1
Method in brief: as §1

crizotinib = compound: C[C@@H](Oc1cc(-c2cnn(C3CCNCC3)c2)cnc1N)c1c(Cl)ccc(F)c1Cl [crizotinib]
Method in brief: as §1

[4] = compound: C[C@@H]1COCCN1C2=NC(=NC(=C2)C3(CC3)S(=O)(=O)C)C4=C5C=CNC5=CC=C4
Method in brief: as §1

[5] = compound: C[C@H](C1=CC=C(C=C1)C(=O)NC2=C3C=CNC3=NC=C2)N
Method in brief: as §1

duvelisib = compound: C[C@H](Nc1ncnc2nc[nH]c12)c1cc2cccc(Cl)c2c(=O)n1-c1ccccc1 [duvelisib]
Method in brief: as §1

gandotinib = compound: Cc1cc(Nc2cc(CN3CCOCC3)c3nc(C)c(Cc4ccc(Cl)cc4F)n3n2)n[nH]1 [gandotinib]
Method in brief: as §1

tozasertib = compound: Cc1cc(Nc2cc(N3CCN(C)CC3)nc(Sc3ccc(NC(=O)C4CC4)cc3)n2)n[nH]1 [tozasertib]
Method in brief: as §1

[6] = compound: Cc1cc(SCc2sc(-c3ccc(C(F)(F)F)cc3)nc2C)ccc1OCC(=O)O
Method in brief: as §1

doramapimod = compound: Cc1ccc(-n2nc(C(C)(C)C)cc2NC(=O)Nc2ccc(OCCN3CCOCC3)c3ccccc23)cc1 [doramapimod]
Method in brief: as §1

ispinesib = compound: Cc1ccc(C(=O)N(CCCN)[C@@H](c2nc3cc(Cl)ccc3c(=O)n2Cc2ccccc2)C(C)C)cc1 [ispinesib]
Method in brief: as §1

[7] = compound: COc1cc2nc(-c3cc(F)ccc3O)nc(N[C@@H]3CNC[C@H]3C(C)(C)O)c2cc1OC
Method in brief: as §1

lapatinib = compound: CS(=O)(=O)CCNCc1ccc(-c2ccc3ncnc(Nc4ccc(OCc5cccc(F)c5)c(Cl)c4)c3c2)o1 [lapatinib]
Method in brief: as §1

Chain of UniProt Q5VWP2 (Q5VWP2 whole entry, looked up): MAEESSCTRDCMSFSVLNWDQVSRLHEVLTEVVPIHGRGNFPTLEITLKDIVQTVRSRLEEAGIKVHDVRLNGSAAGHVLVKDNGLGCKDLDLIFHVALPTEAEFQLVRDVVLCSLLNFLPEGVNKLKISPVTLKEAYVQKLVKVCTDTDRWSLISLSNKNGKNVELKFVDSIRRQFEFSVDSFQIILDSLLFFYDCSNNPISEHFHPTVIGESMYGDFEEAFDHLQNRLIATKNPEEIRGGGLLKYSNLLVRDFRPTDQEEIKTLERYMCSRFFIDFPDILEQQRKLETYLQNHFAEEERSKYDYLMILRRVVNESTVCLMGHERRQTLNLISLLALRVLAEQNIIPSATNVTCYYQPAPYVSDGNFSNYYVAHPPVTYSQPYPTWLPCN
Chain of UniProt Q9Y5J6 (Q9Y5J6 whole entry, looked up): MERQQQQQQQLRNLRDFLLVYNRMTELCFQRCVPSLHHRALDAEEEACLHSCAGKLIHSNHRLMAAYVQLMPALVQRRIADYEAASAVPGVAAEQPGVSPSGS
Chain of UniProt Q969X1 (Q969X1 whole entry, looked up): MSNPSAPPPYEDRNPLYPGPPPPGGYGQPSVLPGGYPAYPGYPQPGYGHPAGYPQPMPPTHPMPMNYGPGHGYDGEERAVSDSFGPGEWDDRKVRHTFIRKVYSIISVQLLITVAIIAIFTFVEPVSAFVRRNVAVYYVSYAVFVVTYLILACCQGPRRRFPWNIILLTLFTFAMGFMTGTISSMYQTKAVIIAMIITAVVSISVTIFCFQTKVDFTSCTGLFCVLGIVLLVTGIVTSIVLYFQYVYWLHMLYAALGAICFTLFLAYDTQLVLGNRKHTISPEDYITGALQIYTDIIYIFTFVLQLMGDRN
Chain of UniProt P08240 (P08240 whole entry, looked up): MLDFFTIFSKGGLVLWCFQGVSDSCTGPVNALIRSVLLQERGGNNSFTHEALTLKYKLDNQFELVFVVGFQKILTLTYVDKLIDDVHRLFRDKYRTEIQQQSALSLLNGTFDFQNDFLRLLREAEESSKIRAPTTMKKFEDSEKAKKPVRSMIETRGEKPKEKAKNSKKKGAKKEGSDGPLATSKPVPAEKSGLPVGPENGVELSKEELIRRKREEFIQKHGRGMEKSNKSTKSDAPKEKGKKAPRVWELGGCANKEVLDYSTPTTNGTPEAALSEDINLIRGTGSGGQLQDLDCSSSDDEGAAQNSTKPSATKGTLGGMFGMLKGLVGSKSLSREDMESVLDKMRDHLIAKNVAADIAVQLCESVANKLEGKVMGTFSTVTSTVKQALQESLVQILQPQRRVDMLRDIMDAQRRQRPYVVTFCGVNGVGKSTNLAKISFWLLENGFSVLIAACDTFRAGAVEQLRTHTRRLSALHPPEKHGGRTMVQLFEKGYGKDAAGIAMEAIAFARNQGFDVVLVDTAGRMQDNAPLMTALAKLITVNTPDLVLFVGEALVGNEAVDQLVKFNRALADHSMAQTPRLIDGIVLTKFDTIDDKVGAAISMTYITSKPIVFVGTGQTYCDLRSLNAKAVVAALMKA
Chain of UniProt Q9H5L6 (Q9H5L6 whole entry, looked up): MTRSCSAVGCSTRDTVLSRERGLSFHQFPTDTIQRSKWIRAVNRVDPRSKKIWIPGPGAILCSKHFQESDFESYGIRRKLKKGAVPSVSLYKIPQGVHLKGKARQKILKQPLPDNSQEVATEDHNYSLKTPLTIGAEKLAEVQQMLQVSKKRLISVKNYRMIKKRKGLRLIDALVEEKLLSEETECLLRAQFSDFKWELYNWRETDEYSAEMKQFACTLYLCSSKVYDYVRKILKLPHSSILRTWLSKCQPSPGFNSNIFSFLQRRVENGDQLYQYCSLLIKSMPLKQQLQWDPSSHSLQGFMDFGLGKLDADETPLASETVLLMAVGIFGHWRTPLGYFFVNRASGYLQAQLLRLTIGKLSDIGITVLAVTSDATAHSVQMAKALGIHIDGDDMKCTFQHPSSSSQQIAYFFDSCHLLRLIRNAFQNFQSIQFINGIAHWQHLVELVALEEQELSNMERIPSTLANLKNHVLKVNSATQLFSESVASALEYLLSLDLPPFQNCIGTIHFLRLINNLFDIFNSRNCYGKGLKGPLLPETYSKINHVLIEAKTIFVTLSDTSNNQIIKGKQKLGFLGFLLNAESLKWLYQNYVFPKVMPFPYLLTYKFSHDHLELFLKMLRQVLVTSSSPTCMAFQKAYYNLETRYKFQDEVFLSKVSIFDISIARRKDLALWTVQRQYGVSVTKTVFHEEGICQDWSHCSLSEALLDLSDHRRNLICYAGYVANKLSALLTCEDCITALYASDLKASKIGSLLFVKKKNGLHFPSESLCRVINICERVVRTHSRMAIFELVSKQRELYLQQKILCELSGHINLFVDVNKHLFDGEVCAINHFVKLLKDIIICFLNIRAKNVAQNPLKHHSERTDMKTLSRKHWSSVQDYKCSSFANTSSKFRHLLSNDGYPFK
Chain of UniProt Q08AE8 (Q08AE8 whole entry, looked up): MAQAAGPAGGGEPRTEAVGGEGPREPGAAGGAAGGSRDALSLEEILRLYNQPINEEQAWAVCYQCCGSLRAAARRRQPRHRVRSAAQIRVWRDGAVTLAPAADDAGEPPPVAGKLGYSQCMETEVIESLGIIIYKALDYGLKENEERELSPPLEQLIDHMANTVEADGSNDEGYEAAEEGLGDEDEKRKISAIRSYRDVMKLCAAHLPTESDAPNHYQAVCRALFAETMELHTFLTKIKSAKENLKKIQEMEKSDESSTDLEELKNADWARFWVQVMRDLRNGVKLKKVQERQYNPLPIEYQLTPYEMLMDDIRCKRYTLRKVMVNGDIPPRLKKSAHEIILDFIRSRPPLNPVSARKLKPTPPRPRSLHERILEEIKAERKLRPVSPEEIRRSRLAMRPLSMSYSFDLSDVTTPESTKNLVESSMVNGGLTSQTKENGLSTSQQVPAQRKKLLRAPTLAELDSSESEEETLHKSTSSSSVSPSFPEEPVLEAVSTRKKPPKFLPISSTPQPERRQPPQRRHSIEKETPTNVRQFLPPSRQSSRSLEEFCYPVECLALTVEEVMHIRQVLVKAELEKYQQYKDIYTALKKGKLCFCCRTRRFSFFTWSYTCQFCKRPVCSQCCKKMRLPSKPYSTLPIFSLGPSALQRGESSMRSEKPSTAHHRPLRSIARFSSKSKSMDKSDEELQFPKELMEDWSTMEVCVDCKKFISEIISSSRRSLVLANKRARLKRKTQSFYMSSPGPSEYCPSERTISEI
Chain of UniProt Q9BYX2 (Q9BYX2 whole entry, looked up): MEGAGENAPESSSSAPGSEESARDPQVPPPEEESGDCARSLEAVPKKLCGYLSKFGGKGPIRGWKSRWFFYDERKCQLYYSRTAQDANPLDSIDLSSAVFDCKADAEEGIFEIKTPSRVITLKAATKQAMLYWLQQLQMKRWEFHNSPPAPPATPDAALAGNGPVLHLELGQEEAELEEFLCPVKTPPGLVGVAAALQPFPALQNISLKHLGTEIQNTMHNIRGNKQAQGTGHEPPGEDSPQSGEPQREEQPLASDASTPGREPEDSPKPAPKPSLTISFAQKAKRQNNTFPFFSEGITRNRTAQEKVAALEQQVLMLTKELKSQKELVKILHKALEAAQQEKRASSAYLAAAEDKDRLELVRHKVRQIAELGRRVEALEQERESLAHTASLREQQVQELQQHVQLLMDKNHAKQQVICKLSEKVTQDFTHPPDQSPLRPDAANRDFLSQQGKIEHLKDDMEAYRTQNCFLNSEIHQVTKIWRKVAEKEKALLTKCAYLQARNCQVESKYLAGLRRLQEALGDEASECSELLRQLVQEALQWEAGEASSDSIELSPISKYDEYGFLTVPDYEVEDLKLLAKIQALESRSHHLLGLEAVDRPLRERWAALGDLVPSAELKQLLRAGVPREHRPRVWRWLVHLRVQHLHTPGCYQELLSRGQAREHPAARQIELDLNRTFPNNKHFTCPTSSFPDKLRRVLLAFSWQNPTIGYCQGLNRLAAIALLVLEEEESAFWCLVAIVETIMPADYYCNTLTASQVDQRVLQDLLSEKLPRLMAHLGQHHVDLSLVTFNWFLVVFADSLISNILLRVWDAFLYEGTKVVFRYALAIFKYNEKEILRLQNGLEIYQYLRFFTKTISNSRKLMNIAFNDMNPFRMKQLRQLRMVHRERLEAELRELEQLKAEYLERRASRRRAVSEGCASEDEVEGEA
Chain of UniProt Q5JUR7 (Q5JUR7 whole entry, looked up): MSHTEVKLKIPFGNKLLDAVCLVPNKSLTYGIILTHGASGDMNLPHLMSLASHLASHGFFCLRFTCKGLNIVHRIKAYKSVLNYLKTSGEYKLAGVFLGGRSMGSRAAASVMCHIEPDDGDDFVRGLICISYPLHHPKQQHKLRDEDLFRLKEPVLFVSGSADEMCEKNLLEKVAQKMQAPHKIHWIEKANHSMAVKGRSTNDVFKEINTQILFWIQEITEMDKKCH
Chain of UniProt P20226 (P20226 whole entry, looked up): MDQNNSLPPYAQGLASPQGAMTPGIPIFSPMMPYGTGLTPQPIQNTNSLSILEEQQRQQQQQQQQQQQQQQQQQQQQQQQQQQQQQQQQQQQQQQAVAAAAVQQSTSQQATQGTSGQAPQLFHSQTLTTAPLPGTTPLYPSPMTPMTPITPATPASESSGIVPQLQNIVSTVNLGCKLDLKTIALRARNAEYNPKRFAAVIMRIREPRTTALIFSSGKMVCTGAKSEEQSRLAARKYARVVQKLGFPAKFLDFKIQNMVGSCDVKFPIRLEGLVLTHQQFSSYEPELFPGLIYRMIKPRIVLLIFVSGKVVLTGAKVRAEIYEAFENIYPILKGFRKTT
Chain of UniProt Q9BWG4 (Q9BWG4 whole entry, looked up): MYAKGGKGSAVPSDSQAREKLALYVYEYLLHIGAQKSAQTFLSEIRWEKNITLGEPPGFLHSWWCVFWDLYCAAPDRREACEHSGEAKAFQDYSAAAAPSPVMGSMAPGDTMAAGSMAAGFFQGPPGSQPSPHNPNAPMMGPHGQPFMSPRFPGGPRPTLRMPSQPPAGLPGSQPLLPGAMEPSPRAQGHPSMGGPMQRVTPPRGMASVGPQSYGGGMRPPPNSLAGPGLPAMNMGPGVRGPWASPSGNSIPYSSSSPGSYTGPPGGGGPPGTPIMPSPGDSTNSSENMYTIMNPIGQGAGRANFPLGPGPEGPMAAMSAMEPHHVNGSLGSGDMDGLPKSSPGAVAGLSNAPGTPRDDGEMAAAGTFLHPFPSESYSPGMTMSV

Target | log2 fold change [1] | log2 fold change (filanesib) | log2 fold change (zotarolimus) | log2 fold change (idasanutlin) | log2 fold change (alisertib) | log2 fold change (gefitinib) | log2 fold change [2] | log2 fold change (pictilisib) | log2 fold change [3] | log2 fold change (crizotinib) | log2 fold change [4] | log2 fold change [5] | log2 fold change (duvelisib) | log2 fold change (gandotinib) | log2 fold change (tozasertib) | log2 fold change [6] | log2 fold change (doramapimod) | log2 fold change (ispinesib) | log2 fold change [7] | log2 fold change (lapatinib)
SYNE1 (UniProt Q8NF91) | 0.316 | -0.079 | 0.019 | -0.029 | 0.002 | 0.049 | 0.084 | 0.187 | 0.096 | -0.132 | -0.041 | 0.104 | 0.103 | 0.109 | -0.187 | -0.04 | 0.061 | -0.159 | – | –
SRPRA (UniProt P08240) | 0.008 | -0.022 | -0.005 | -0.107 | -0.005 | -0.032 | -0.002 | -0.012 | 0.066 | 0.036 | 0.061 | 0.01 | 0.036 | -0.042 | -0.009 | 0.063 | -0.044 | 0.045 | 0.122 | 0.013
TANGO6 (UniProt Q9C0B7) | -0.025 | 0.04 | 0.061 | -0.112 | 0.032 | -0.049 | -0.036 | – | 0.006 | -0.123 | -0.022 | 0.366 (active) | 0.087 | – | -0.124 | 0.078 | -0.004 | -0.085 | -0.015 | 0.022
SLC35B1 isoform 2 (UniProt P78383) | -0.106 | -0.037 | -0.005 | – | -0.232 | -0.022 | 0.129 | – | 0.049 | -0.053 | -0.042 | -0.535 (active) | 0.171 | – | 0.075 | 0 | -0.061 | -0.043 | – | –
SPIRE1 (UniProt Q08AE8) | -0.509 (active) | – | -0.051 | -0.023 | -0.033 | -0.013 | 0.049 | 0.188 | – | -0.105 | -0.324 | 0.087 | – | 0.344 | -0.052 | – | 0.096 | -0.073 | – | –
SMARCB1 (UniProt Q12824) | -0.116 | 0.026 | 0.136 | – | – | – | – | 0.424 | 0.024 | -0.128 | – | 0.284 | 0.241 | 0.49 | 0.252 | 0.097 | 0.049 | – | – | –
TDP1 (UniProt Q9NUW8) | – | – | -0.015 | – | – | – | – | – | – | – | – | 0.145 | – | – | – | – | – | – | – | –
THAP9 (UniProt Q9H5L6) | 0.434 | – | -0.139 | 0.008 | -0.068 | -0.142 | 0.011 | – | – | -0.004 | – | -0.105 | 0.168 | – | – | -0.245 | 0.041 | -0.21 | – | –
TBC1D2 (UniProt Q9BYX2) | – | – | – | 0.016 | -0.053 | – | -0.211 | -0.097 | – | – | 0.064 | – | – | -0.04 | – | – | – | – | – | –
SSBP4 (UniProt U3KPY3) | – | – | – | – | 0.023 | – | 0.212 | – | – | – | – | – | – | – | – | – | – | – | – | –
TMBIM1 (UniProt Q969X1) | – | -0.161 | -0.117 | 0.013 | -0.018 | -0.004 | 0.088 | 0.138 | -0.03 | – | -0.043 | 0.274 | 0.042 | -0.017 | -0.154 | -0.026 | – | 0.303 | -0.254 | 0.172
TENT5C (UniProt Q5VWP2) | -0.133 | 0.049 | -0.56 (active) | – | 0 | 0.002 | -0.021 | 0.168 | 0.044 | 0.043 | – | 0.011 | 0.111 | 0.142 | -0.05 | 0.174 | 0.061 | 0.055 | 0.075 | -0.092
SSBP4 (UniProt Q9BWG4) | -0.065 | -0.601 | – | 0.122 | 0.018 | -0.001 | 0.029 | 0.117 | -0.054 | -0.034 | – | – | 0.255 | -0.121 | -0.014 | 0.123 | 0.103 | 0.148 | 0.076 | -0.145
SLC46A1 (UniProt Q96NT5) | – | – | -0.095 | -0.107 | – | – | – | 0.061 | – | – | – | -0.047 | – | -0.006 | 0.035 | – | – | – | – | –
SRCAP (UniProt Q6ZRS2) | -0.083 | 0.097 | -0.02 | – | -0.091 | 0.198 | 0.062 | 0.015 | -0.015 | -0.276 | – | -0.111 | 0.039 | -0.069 | 0.064 | -0.035 | 0.051 | 0 | -0.067 | 0.049
TEX30 (UniProt Q5JUR7) | -0.063 | – | 0.031 | -0.02 | 0.029 | -0.079 | 0.031 | 0.057 | – | -0.206 | 0.073 | 0.044 | 0.031 | -0.292 | 0.045 | 0.067 | 0.059 | -0.295 | 0.07 | -0.029
TBP (UniProt P20226) | -0.014 | – | -0.1 | -0.076 | 0.148 | 0.044 | 0.081 | – | – | 0.048 | -0.021 | 0.303 | -0.135 | – | 0.072 | -0.098 | -0.023 | -0.006 | 0.072 | 0.023
TIMM10B (UniProt Q9Y5J6) | – | -0.068 | 0.023 | 0.009 | -0.205 | 0.022 | 0.143 | -0.126 | 0.107 | – | 0.129 | 0.031 | 0.308 | 0.087 | -0.114 | -0.161 | – | 0.077 | 0.048 | -0.248
